# From the supplement of paper PMC10646978
# ± gives the standard deviation.
# Legend:
# Conditions in all cases: modulator concentration 10 µM
# [1] = tested on: RAW-Dual (murine macrophage reporter line); test: NF-kB reporter (SEAP) activity fold change vs agonist alone; higher = enhanced NF-kB activity
# Procedure, shortened: (§1)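 RAW-Dual murine macrophage reporter cells were seeded at 50 000 per well in 384-well plates and pre-incubated 1 hour at 37 °C with compound pin-transferred to 10 μM final. After 1 hour, a PRR agonist was added and cells incubated overnight. Supernatant NF-κB (SEAP, QUANTI-Blue, 620 nm absorbance) and IRF (Lucia luciferase, QUANTI-Luc, luminescence) signals were divided by the mean agonist-only control on the same plate to give fold change. Two replicate plates were averaged, with errors by propagation.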
# [2] = tested on: RAW-Dual (murine macrophage reporter line); test: IRF reporter (Lucia luciferase) activity fold change vs agonist alone; higher = enhanced IRF activity
# Procedure, shortened: as §1
# [3] = tested on: RAW-Dual (murine macrophage reporter line); test: viability score (confluency relative to resting cells, overnight) (fraction); higher = more viable, active = viable (0.7 or more)
# Procedure, shortened: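 RAW-Dual macrophages in 384-well plates were incubated overnight with compound, final concentration 10 μM. Confluency images from IncuCyte were processed in IncuCyte software into two masks covering all imaged wells. The viability score is each well's confluency relative to resting cells, and a compound met the cutoff when both masks exceeded 70% of resting cells.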
# [4] = agonist: CpG ODN 1826 0.5 ug/mL
Structure (SMILES),"NF-kB reporter [1, 4]",NF-kB reporter ([1]; agonist: LPS 0.1 ug/mL),NF-kB reporter ([1]; agonist: MPLA […]),IRF reporter ([2]; agonist: 3'3'-cGAMP 10 ug/mL),IRF reporter ([2]; agonist: LPS 0.1 ug/mL),IRF reporter ([2]; agonist: MPLA […]),viability score [3]
COc1cc2c(cc1O)CC1c3c(cc(O)c(OC)c3-2)CCN1C (stereo unspecified),0.916 ± 0.23,0.96 ± 0.078,0.924 ± 0.092,0.881 ± 0.03,1.17 ± 0.16,1.12 ± 0.11,0.999 (active)
O=[N+]([O-])Nc1ccc(Br)cn1,0.998 ± 0.09,0.98 ± 0.096,0.983 ± 0.048,0.961 ± 0.15,1.09 ± 0.064,1.17 ± 0.095,0.997 (active)
OCC(O)Cc1ccc2c(c1)OCO2 (stereo unspecified),1.02 ± 0.096,0.831 ± 0.062,0.906 ± 0.093,0.988 ± 0.031,1.37 ± 0.19,1.53 ± 0.25,0.994 (active)
Nc1ccncc1,1 ± 0.24,1.03 ± 0.078,0.879 ± 0.056,0.514 ± 0.022,0.929 ± 0.11,0.976 ± 0.25,0.858 (active)
C=C1C[C@@H]2[C@H](CC[C@]3(C)C(=O)CC[C@@H]23)[C@@]2(C)C=CC(=O)C=C12,0.843 ± 0.064,0.79 ± 0.091,0.984 ± 0.033,0.789 ± 0.051,0.911 ± 0.095,0.908 ± 0.16,0.987 (active)
CCNc1nc(Cl)nc(NC(C)C)n1,1.25 ± 0.097,0.873 ± 0.082,1.01 ± 0.094,1.01 ± 0.032,1.33 ± 0.21,1.49 ± 0.25,1.03 (active)
CCCCCC(=O)NC(Oc1ccc([N+](=O)[O-])cc1)C(Cl)(Cl)Cl (stereo unspecified),0.988 ± 0.091,1.08 ± 0.07,1 ± 0.035,0.896 ± 0.22,1.06 ± 0.085,1.03 ± 0.069,1 (active)
COc1ccc(C(CN(C)C)C2(O)CCCCC2)cc1 (stereo unspecified) [Prestw-1170],0.741 ± 0.12,1.17 ± 0.14,0.956 ± 0.074,0.916 ± 0.031,1.11 ± 0.22,1.37 ± 0.23,0.981 (active)
COc1cc(C2c3cc4c(cc3C(O)C3COC(=O)C23)OCO4)cc(OC)c1OC (stereo unspecified),1.37 ± 0.41,0.807 ± 0.077,1.08 ± 0.1,0.688 ± 0.021,1.19 ± 0.17,1.51 ± 0.22,0.967 (active)
Cc1ccccc1C(=O)Nc1cc(Cl)c([N+](=O)[O-])cc1Cl,1.05 ± 0.061,0.897 ± 0.078,0.973 ± 0.029,0.997 ± 0.037,0.996 ± 0.11,0.988 ± 0.21,0.998 (active)
CC(=O)OC1CN2CCC1CC2.Cl (stereo unspecified),0.984 ± 0.35,0.984 ± 0.12,0.971 ± 0.061,0.914 ± 0.052,0.869 ± 0.15,0.862 ± 0.081,1 (active)
Cc1noc(C)c1CC(=O)N1CCCSCC1CN1CCCC1 (stereo unspecified),0.943 ± 0.093,1.03 ± 0.083,0.906 ± 0.04,1.1 ± 0.065,1.09 ± 0.11,0.972 ± 0.14,1 (active)
COc1ccc(OC)c(C=C2C(=O)NC(=O)NC2=O)c1,1.15 ± 0.12,0.845 ± 0.061,1.12 ± 0.061,0.99 ± 0.17,0.995 ± 0.05,1.01 ± 0.16,0.995 (active)
O=C(NCCN1CCN(c2ccccc2)CC1)c1ccc(F)cc1,1 ± 0.081,1.04 ± 0.051,1.03 ± 0.026,1.1 ± 0.18,0.94 ± 0.045,0.83 ± 0.084,1 (active)
CC(C)(C)NCC(O)c1cc(Cl)c(N)c(Cl)c1 (stereo unspecified) [Prestw-345],1.89 ± 0.13,0.945 ± 0.072,1.29 ± 0.044,1.03 ± 0.04,0.886 ± 0.06,0.933 ± 0.09,0.988 (active)
O=c1cc(CCl)occ1O,1.18 ± 0.09,0.9 ± 0.09,1.13 ± 0.04,0.948 ± 0.13,0.876 ± 0.11,0.806 ± 0.26,0.999 (active)
Cc1ccc(C)c2sc(N3CCN(C)CC3)nc12.Cl,0.743 ± 0.18,1.02 ± 0.18,1.07 ± 0.071,0.92 ± 0.032,1.04 ± 0.14,1.19 ± 0.22,0.976 (active)
CCC1(O)C(=O)OCc2c1cc1n(c2=O)Cc2cc3ccccc3nc2-1 (stereo unspecified),0.948 ± 0.074,0.912 ± 0.069,0.889 ± 0.092,1.04 ± 0.033,1.24 ± 0.2,1.41 ± 0.24,0.974 (active)
Cc1c(NC=C2C(=O)NC(=O)NC2=O)c(=O)n(-c2ccccc2)n1C,0.967 ± 0.077,1.08 ± 0.074,0.957 ± 0.06,1.01 ± 0.029,1.45 ± 0.2,1.08 ± 0.069,1.02 (active)
COc1ccc(CCNCc2ccc3ccccc3c2)cc1OC,0.42 ± 0.095,0.762 ± 0.058,0.849 ± 0.08,0.893 ± 0.045,1.17 ± 0.12,1.24 ± 0.14,0.984 (active)
CC(=O)Oc1ccc(C=Cc2cc(OC(C)=O)cc(OC(C)=O)c2)cc1,1.12 ± 0.069,1.15 ± 0.073,1.12 ± 0.092,0.87 ± 0.029,0.953 ± 0.088,0.896 ± 0.093,1 (active)
CC12CC1(C)C(=O)N(c1cc(Cl)cc(Cl)c1)C2=O (stereo unspecified),1.06 ± 0.092,1.1 ± 0.097,0.96 ± 0.045,0.942 ± 0.085,1.11 ± 0.081,1.18 ± 0.17,1 (active)
CCCC(=O)c1ccc(N2CCNCC2)c(F)c1,0.404 ± 0.023,1.12 ± 0.069,0.961 ± 0.082,0.861 ± 0.043,1.4 ± 0.14,1.66 ± 0.18,0.951 (active)
O=C(O)COc1cc(Cl)c(Cl)cc1Cl,0.993 ± 0.076,0.836 ± 0.11,0.995 ± 0.093,1.02 ± 0.039,1.37 ± 0.18,1.46 ± 0.26,1.04 (active)
COc1ccc(CNCCc2c[nH]c3ccccc23)cc1OC,0.397 ± 0.056,0.947 ± 0.12,0.808 ± 0.077,0.763 ± 0.03,1.33 ± 0.26,1.34 ± 0.24,1.01 (active)
C1CCc2nnnn2CC1 [Prestw-162],1.27 ± 0.3,0.966 ± 0.18,1.03 ± 0.1,0.941 ± 0.039,1.11 ± 0.17,1.03 ± 0.23,1.01 (active)
O=C1NC(=O)C(=CNc2cccc(O)c2)C(=O)N1,0.859 ± 0.075,0.914 ± 0.053,1.09 ± 0.13,0.977 ± 0.062,1.43 ± 0.1,1.6 ± 0.17,1.01 (active)
c1ccc2c(c1)Nc1ccccc1S2,1.02 ± 0.25,0.934 ± 0.048,0.881 ± 0.11,0.778 ± 0.026,1.31 ± 0.25,1.32 ± 0.13,0.939 (active)
